Records with an inconclusive call do not appear. Entries that show only a call come without a potency. Active and inactive are the calls of the source. Calls come from the whole dose curve; as a rule, active = well fitted inhibition curve with a large enough effect; inconclusive = small, poorly fitted or top-dose-only effect; inactive = flat fitted curve, though single readings scatter.
The compounds below were run on MCC-26 (assay: qHTS assay to identify novel small-molecules to repurpose for Merkel cell carcinoma treatment (AID 1296009; note: nearly all actives have a fitted effect of over 60% in size)). Conditions: MCC and control cell lines, CellTiter-Glo viability, 72 h; series mostly up to 46 µM.
Source text: MCC is a rare and aggressive neuroendocrine skin cancer with limited treatment options. Approximately 80% of MCCs have the Merkel cell polyomavirus (MCPyV) DNA integrated into the host genome (virus-positive: VP-MCC) and viral oncogenes drive oncogenesis. The remaining MCCs are virus-negative (VN-MCC) and are caused by UV mutagenesis. To identify novel treatments for VP-MCC and/or VN-MCC we screened three VP-MCC cell lines (WAGA, MKL-1, MKL-2), three VN-MCC cell lines (MCC-13, MCC-26, UISO), and four immortalized, non-transformed control cell lines (HaCaT, HEK293T, CRL7250, NIH-3T3) against ~2,400 compounds in the NCGC Pharmaceutical Collection (NPC) and ~1,900 compounds in the Mechanism Interrogation PlatE (MiPE). Using cell viability as a readout (CellTiter-Glo assay) we found both overlapping and distinct drugs that can be repurposed for the treatment of VP-MCC and VN-MCC.
A high-throughput screen was conducted in 1536-well white flat bottom plates (Corning) on a Kalypsys robotic system. Cell lines WAGA, MKL-1, MKL-2, MCC-13, MCC-26, UISO, HaCaT, HEK293T, CRL7250, and NIH-3T3 were screened against 2 small molecule annotated drug libraries NPC and MIPE in dose response (8 and 11 pt. respectively) measuring cell viability after 72 hours of incubation. […] A 1,536 pintool (Kalypsys) was used to transfer 23 nL of compound in DMSO to the 1,536-well assay plates. After 72 hr incubation at 37 degree celsius, 2.5 uL of CellTiter-Glo (Promega) was dispensed into each well using a BiorapTR. Plates were incubated at room temperature for 10 min, transferred to a ViewLux (PerkinElmer) and the luminescence was recorded using an exposure time of 2 seconds. Relative luminescence units (RLUs) were normalized to in-plate controls (no cells as a positive (cytotoxicity) control, DMSO as negative control) and the normalized data was processed using NCATS in-house software.

With CO[C@@]1(NC(=O)Cc2cccs2)C(=O)N2C(C(=O)O)=C(COC(N)=O)CS[C@@H]21 as the compound, how does the Potency read?
The Potency was “inactive”.

For Nc1c(CC(=O)O)cccc1C(=O)c1ccc(Br)cc1, which Potency is on record?
Its Potency is “inactive”.

For CC(=O)SCC(CC(=O)c1ccc(C)cc1)C(=O)O (stereo not given), which Potency is on record?
The Potency was “inactive”.

CNC(=O)c1c(I)c(NC(=O)CCCCC(=O)Nc2c(I)c(C(=O)O)c(I)c(C(=O)NC)c2I)c(I)c(C(=O)O)c1I was tested. Which Potency did it give?
The Potency was “inactive”.

Cc1c(C(=O)O)c(O)cc2c1C(=O)c1c(O)c([C@@H]3O[C@H](CO)[C@@H](O)[C@H](O)[C@H]3O)c(O)c(O)c1C2=O was tested. Which Potency did it give?
The Potency was “inactive”.

Which Potency does the source give for COc1ccnc2c1CCCCC2S(=O)c1nc2ccccc2[nH]1 (stereo not given) here?
Its Potency is “inactive”.

For C/C(=N\O)c1ccc(OCC(=O)N2CCCCC2)cc1, which Potency is on record?
The Potency was “inactive”.

O=C(O)Cc1ccc2c(c1)C(=O)c1ccccc1CO2 was tested. Which Potency did it give?
Its Potency is “inactive”.

Which Potency does the source give for COc1cc2c3cc1Oc1cc(ccc1O)C[C@@H]1c4c(cc(OC)c(O)c4Oc4ccc(cc4)C[C@@H]3N(C)CC2)CC[N+]1(C)C here?
The Potency was “inactive”.

With Nc1ccc(O)c([N+](=O)[O-])c1 as the compound, how does the Potency read?
Its Potency is “inactive”.

With CCCCCCCCCCCCCCCCCC(=O)O as the compound, how does the Potency read?
The Potency was “inactive”.

Nc1ccc([N+](=O)[O-])cc1O was tested. Which Potency did it give?
The Potency was “inactive”.

Which Potency does the source give for CCCCCCCCCCCCOCCO here?
Its Potency is “inactive”.

How did the Potency turn out when Cc1nc2ccccc2n1Cc1ccc(Cl)cc1 was run?
The Potency was “inactive”.

How did the Potency turn out when CCC1C(=O)OCC1Cc1cncn1C (stereo not given) was run?
The Potency was “inactive”.

For O=C(O)/C=C\C(=O)O, which Potency is on record?
Its Potency is “inactive”.

Which Potency does the source give for O=C(OCc1ccccc1)c1ccccc1 here?
Its Potency is “inactive”.

Which Potency does the source give for CCOc1ccc2nc(S(N)(=O)=O)sc2c1 here?
The Potency was “inactive”.

With CC(C(=O)O)c1ccc2c(c1)[nH]c1ccc(Cl)cc12 (stereo not given) as the compound, how does the Potency read?
Its Potency is “inactive”.

With O=C(O)Cc1cccc(-c2cc(CCCCCCc3ccc(O[C@H]4O[C@H](CO)[C@@H](O)[C@H](O)[C@@H]4O)c(-c4cccc(CC(=O)O)c4)c3)ccc2O[C@H]2O[C@H](CO)[C@@H](O)[C@H](O)[C@@H]2O)c1 as the compound, how does the activity change, negative = cytotoxicity read?
Its activity change, negative = cytotoxicity is 4.83% [at 0.597 µM] (inactive).

For CC(N)C(=O)OC(C)(C)Cc1ccc(Cl)cc1 (stereo not given), which Potency is on record?
The Potency was “inactive”.

For CCCCC1C(=O)N(c2ccccc2)N(c2ccc(O)cc2)C1=O (stereo not given), which Potency is on record?
The Potency was “inactive”.

With C=CCCCCCCCCC(=O)O as the compound, how does the Potency read?
The Potency was “inactive”.

With Nc1nc2ccc([N+](=O)[O-])cc2s1 as the compound, how does the Potency read?
The Potency was “inactive”.

With C#CC1(O)CC[C@H]2[C@@H]3CCC4=CCCC[C@@H]4[C@H]3CC[C@@]21C (stereo not given in full) as the compound, how does the Potency read?
The Potency was “inactive”.

With CC(C(=O)O)c1ccc(C(=O)c2ccccc2)s1 (stereo not given) as the compound, how does the Potency read?
Its Potency is “inactive”.

Which Potency does the source give for CN1CC(=O)N/C1=N/C(=O)Nc1cccc(Cl)c1 here?
Its Potency is “inactive”.

Which Potency does the source give for C#C[C@]1(O)CC[C@H]2[C@@H]3CCc4cc(O)ccc4[C@H]3CC[C@@]21C here?
Its Potency is “inactive”.

Which Potency does the source give for CCCOC(=O)c1ccc(O)cc1 here?
The Potency was “inactive”.

For O=C(CCN1CCN(CCO)CC1)N1c2ccccc2Sc2ccc(C(F)(F)F)cc21, which Potency is on record?
The Potency was “inactive”.

Which Potency does the source give for CC(=O)c1ccc(OCC(=O)N2CCCCC2)cc1 here?
The Potency was “inactive”.

Which Potency does the source give for Cc1c(N)c(=O)n(-c2ccccc2)n1C here?
Its Potency is “inactive”.

COc1ccc(-c2cc(=S)ss2)cc1 was tested. Which Potency did it give?
Its Potency is “inactive”.

How did the Potency turn out when O=c1[nH]c2ccccc2n1CCCN1CCN(C(c2ccccc2)c2ccccc2)CC1 was run?
The Potency was “inactive”.

Which Potency does the source give for Nc1ccc(O)c(C(=O)O)c1 here?
The Potency was “inactive”.

Which Potency does the source give for Nc1ccc(C(=O)O)c(O)c1 here?
Its Potency is “inactive”.

Cc1ccc(O)c(-n2nc3ccccc3n2)c1 was tested. Which Potency did it give?
Its Potency is “inactive”.

How did the Potency turn out when O=C(O)c1ccccc1Nc1cccc(C(F)(F)F)c1 was run?
Its Potency is “inactive”.

With CC(C)(C)c1nnc(NS(=O)(=O)c2ccc(N)cc2)s1 as the compound, how does the Potency read?
Its Potency is “inactive”.

O=C(/C=C/c1ccccc1)NCCO was tested. Which Potency did it give?
Its Potency is “inactive”.

Source: PubChem BioAssay (NCATS)
